# Screening results: PubChem BioAssay, Broad Institute
# This is one part of a sample in which hits are shown more often than they occur.
# Tgondii IFNg: T. gondii growth inhibition with IFN-gamma, primary screen, cell-based. Toxoplasma gondii growth in IFN-gamma-treated host cells; stronger effect = lower value. activity change, negative = inhibition, % (test concentration not listed). hit rate 3.8% among 69,000. AID 1259416, 2018; in the data active = activity change below about -70%, passing the limit was not always enough;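 also: host cells are HeLa cells infected with Toxoplasma gondii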
# Numbers stand for hits; - = inactive; ! = a repeat was not active.
SMILES,Tgondii IFNg
Cc1ccc(C)c(OCC(=O)N(C)Cc2cc(C(C)C)on2)c1C,-
Cc1cnn(Cc2nc(-c3ccc(NC(=O)c4cccs4)cc3)oc2C)c1,-76
CCOCc1cc(-c2nccn2-c2cccnc2)ccc1OC,-
CCc1ccc(CNCCNC(=O)c2nonc2N)cc1,-
Cn1nc(CO)c2c1CCN(c1ncnc3c1CCNC3)C2,-
COc1cccc(CN2CCc3c(c(C(=O)NCCCN4CCOCC4)nn3C)C2)c1,-
CC(=O)N1CCCC[C@@H]2[C@H]1[C@@H](c1ccccc1)CCN2Cc1ccncc1,-
CC(C)CCN1c2nc(Nc3cc(F)c(O)c(F)c3)ncc2N(C)C(=O)C1C (centres undefined),-84
O=C(NC1CCOC2(CCN(Cc3ccccc3F)CC2)C1)C1CC1 (centres undefined),-
Cc1cc2c(cc3c(=O)n(CCC#N)nc(C)n32)s1,-90.5
O=C1Nc2cc(Cl)ccc2Oc2ccccc21,-
Cc1ccc2c(c1)cc(CNCc1ccccc1)c1nnnn12,-
Cc1ncsc1C(=O)NC1CCCN(C(=O)CCc2ccc(F)cc2)CC1 (centres undefined),-
OC(C#CC(O)(c1ccccc1)c1ccccc1)(c1ccccc1)c1ccccc1,-93.4
O=C(CCC1CCCN(C(=O)Cn2nc3ccccc3n2)C1)NCc1ccc(F)c(F)c1 (centres undefined),-
C#C[C@]1(O)CCC2C3CCC4=Cc5oncc5C[C@]4(C)C3CC[C@@]21C (some centres undefined),-73.7!
COCC(=O)N1CCc2cc(C(=O)O)c(-c3ccncc3)nc2CC1,-
COc1nc2ccccc2cc1-c1c(-c2ccccc2)ncn1C(CO)CO,-
Cc1cnccc1CN(C)C(=O)c1cnc(C(C)C)[nH]c1=O,-
Cc1nc(OCC(=O)Nc2ccc(Cl)c(C(F)(F)F)c2)c2ccccc2n1,-
CN(C)C1CCN(Cc2ccc(C(=O)Nc3ccc4c(cnn4C)c3)cc2)C1 (centres undefined),-
CCN(CC)Cc1cccc(C(=O)Nc2ccccc2CO)c1,-
Cn1cc(CN2CC[C@@H]3[C@H]2CCN3CC2CCOC2)cn1 (some centres undefined),-
Cc1nsc(NC(=O)N2CCCN(c3ccc(F)cc3)CC2)n1,-
Cc1cccc(C)c1NC(=O)CN1CCC(Nc2nc3c(c(=O)[nH]2)CCCC3)CC1,-
SMILES,Tgondii IFNg
Cc1ccc(C(=O)Nc2ccc(-c3nc(Cn4cc(C)cn4)c(C)o3)cc2)cc1,-
CCCCCOC(=O)Nc1ccc(S(=O)(=O)Nc2ccc(Br)cc2)cc1,-86.8
Cc1oc(-c2ccc(NC(=O)Cc3ccc(Cl)cc3)cc2)nc1Cn1cccn1,-
C=CC(=O)Nc1cccc(Nc2nc(Nc3ccc(Oc4ccnc(C(=O)NC)c4)cc3)ncc2F)c1,-78
CN(C)CCNC(=O)c1cc2c(s1)CCN2C(=O)C1CC1,-
CC(C)CCN1[C@@H]2CCN(C(=O)[C@H]3CCCO3)CC[C@@H]2Oc2ccccc2S1(=O)=O,-
Cc1ccc(-c2nc(Cn3nnc(-c4nc(-c5ccc(OC(C)C)cc5)no4)c3C)c(C)o2)cc1,-
COc1ccc(-c2nn(CCC#N)c(=O)[nH]2)cc1,-
COCCN1C(=O)N(Cc2ccccc2)C2(CCN(Cc3nccs3)CC2)C1=O,-
Cc1ccc(CNc2nc(-c3nnc(-c4ccccc4)o3)nc3ccccc23)o1,-
Cc1ccc2c(c1)cc(S(=O)(=O)c1ccccc1)c(=O)n2CC(=O)NC1CCCC1,-
O=C(c1ccc(-c2cccs2)s1)c1ccc(F)cc1F,-
Cc1ccc(-c2nc(Cn3nnc(-c4nc(-c5ccc(OCC(C)C)cc5)no4)c3C)c(C)o2)cc1,-
Cc1ccc(Cl)cc1NC(=O)c1nnn(Cc2nc(-c3ccccc3)oc2C)c1C,-
NC(=S)c1ccc(-c2ccno2)s1,-
COc1cccc(-c2ccc3c(c2)O[C@@H](CN(C)Cc2cccnc2)[C@@H](C)CN([C@H](C)CO)S3(=O)=O)c1,-
CC(C)NC(=O)N1C[C@H]2CN(CCN(C)C)C(=O)[C@@H]2C1,-
COC(=O)N1CCC2(CC1)NC(=O)c1ccccc12,-
Cc1ccc(-c2nc3c(s2)CN(S(=O)(=O)c2ccc(F)cc2)CC3)cc1,-
Cc1ccc(NC(=O)c2cc(-c3cnc(N4CCCC4)nc3)cn2CC2CC2)cn1,-
O=c1[nH]c(=O)n([C@H]2C[C@H](O)[C@@H](CO)O2)cc1Br,-
CCOc1ccc(-c2nc(CN(C)S(=O)(=O)c3ccc(F)cc3)c(C)o2)cc1,-
O=C(Cn1ncc2c(N3CCN(c4ccccc4)CC3)ncnc21)Nc1cccc(F)c1,-85
Cc1cnn(Cc2nc(-c3ccc(NC(=O)c4cc(C)on4)cc3)oc2C)c1,-95
CC(C)NC(=O)N1CCC2(CC1)CCn1c(-c3cnn(C)c3)cnc12,-
SMILES,Tgondii IFNg
O=C(NCc1cccc(F)c1)c1cc2c(s1)CCN2C(=O)c1ccccc1,-82
CCc1nc(OCC(=O)Nc2ccc(Cl)c(C(F)(F)F)c2)c2ccccc2n1,-
COC(=O)c1cc2n(n1)CCCN(Cc1cccn1-c1ccccn1)C2,-
CCOC(=O)c1ccc(NC(=O)NCC(c2cccnc2)c2cn(CC)c3ccccc23)cc1 (centres undefined),-102
OC1(C(F)(F)F)CC(c2ccc3c(c2)Nc2ccccc2S3)=NN1 (centres undefined),-
NCC(c1cccs1)N1CCCCCC1 (centres undefined),-
Cc1ccc(S(=O)(=O)Nc2ccc3c(c2)C(=O)N([C@H](C)CO)C[C@H](C)[C@H](CN(C)S(=O)(=O)c2cccs2)OCCCC[C@@H](C)O3)cc1,-
Cc1ccc(NC(=O)CC(=O)NC(C)CCc2ccco2)cc1 (centres undefined),-
O=C(Cn1ncc2c(N3CCCCC3)ncnc21)N1CCN(c2cccc(C(F)(F)F)c2)CC1,-
Clc1ccc(C2=NN(c3ccc(Cl)cc3)C(c3ccc(Br)cc3)C2)cc1 (centres undefined),-
c1ccc(-c2csc3ncnc(NCC4CCCO4)c23)cc1 (centres undefined),-
CCN(Cc1cc(Cl)ccc1OC)C(=O)c1ccc(CO)cc1,-
FC(F)Oc1cccc(CNC2CCC3(CCNCC3)CC2)c1,-
COc1ccc(-c2cnccc2N)cn1,-
NC(=O)C1(Cc2ccc(-c3cccs3)cc2)CN(C(=O)c2ccccc2)CCO1 (centres undefined),-
Clc1ccc(C2C=C(c3ccccc3)Nc3ncnn32)cc1 (centres undefined),-85
CC(C)C(=O)N1CC[C@H]2CN(CC(=O)N(C)C)S(=O)(=O)[C@@H]2CC1,-
CN(C)C(=O)CN1C[C@]23CN(Cc4cnn(C)c4)C[C@@H](C[C@@H]2S1(=O)=O)O3,-108
Cn1ccnc1CN1CCC2(CC(=O)N(c3ccc(F)c(F)c3)C2)C1 (centres undefined),-
CCc1ccc(CNC(=O)Cn2ncc3c(N4CCN(c5ccccn5)CC4)ncnc32)cc1,-
COc1ccc(Nc2nc(-c3nnc(-c4cccc(C)c4)o3)nc3ccccc23)cc1OC,-
COC(=O)[C@@H]1C[C@H](NC(=O)c2ccc(Cl)s2)CN1C,-
Cn1cc(CC(=O)NCc2cnn3ccccc23)c2ccccc21,-
Cc1oc(-c2ccc(Cl)cc2)nc1CN1CCCC(C(=O)NC2CCCCCC2)C1 (centres undefined),-99
CCNC(=O)c1noc(-c2cc(C(C)C)c(O)cc2O)c1-c1ccc(CN2CCOCC2)cc1,-88
